The record followed here is PubChem BioAssay (EPA / NIEHS).

What all share (settings): mRNA level, 48 h; actives raise or lower the signal
Read-out in assay [1]: Bcl-2 (BAX) gene, BAX (gene 581)
The experiment in a line: LTEA_HepaRG_BAX: Life Technologies and Expression Analysis (LTEA) Assay for Bcl-2 (BAX) gene using HepaRG (AID 2283470). The method, boiled down: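 qRT-PCR read-out of BAX mRNA, normalized to three housekeeping genes, after 48 h chemical exposure of human HepaRG cells in serum-free induction medium; eight-point half-log series, top 100 uM, 0.5% DMSO vehicle; bidirectional fit versus DMSO.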

Read-out in assay [2]: adenosine kinase (ADK) gene, ADK (gene 132)
The experiment in a line: LTEA_HepaRG_ADK: Life Technologies and Expression Analysis (LTEA) Assay for adenosine kinase (ADK) gene using HepaRG (AID 2283471). The procedure, abridged:
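HepaRG (human liver), 48 h chemical exposure, 8-pt half-log series, top 100 uM, 0.5% DMSO vehicle. Readout: ADK mRNA by qRT-PCR vs housekeeping genes; bidirectional curve fit relative to DMSO baseline.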

Read-out in assay [3]: Alpha-fetoprotein (AFP) gene, AFP (gene 174)
Description: LTEA_HepaRG_AFP: Life Technologies and Expression Analysis (LTEA) Assay for Alpha-fetoprotein (AFP) gene using HepaRG (AID 2283472). The procedure, abridged:
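qRT-PCR (Fluidigm TaqMan) readout of AFP transcript, normalized to three housekeeping genes, fitted bidirectionally against 0.5% DMSO baseline. HepaRG cells received chemicals for 48 h in serum-free induction medium, top concentration 100 uM, half-log steps.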

Read-out in assay [4]: BCL2L11 (gene 10018)
Description: LTEA_HepaRG_BCL2L11: Life Technologies and Expression Analysis (LTEA) Assay for Bcl-2 (BCL2L11) gene using HepaRG (AID 2283473). The procedure, abridged:
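Differentiated human HepaRG cells in serum-free induction medium were exposed in duplicate for 48 h to eight concentrations (top 100 uM, half-log steps, 0.5% DMSO). BCL2L11 mRNA was quantified by TaqMan qRT-PCR, normalized to ACTB/GAPDH/POLR2A, bidirectional fit versus DMSO.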

Read-out in assay [5]: Apoptosis regulator Bcl-2 (Homo sapiens) (UniProt P10415)
The experiment in a line: LTEA_HepaRG_BCL2: Life Technologies and Expression Analysis (LTEA) Assay for Bcl-2 gene using HepaRG (AID 2283475). The method, boiled down: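 qRT-PCR read-out (Fluidigm TaqMan) of BCL2 transcript, normalised to three housekeeping genes, after 48 h chemical exposure of HepaRG cells; 8-point half-log series, top 100 uM, 0.5% DMSO vehicle. Gain or loss of signal fitted relative to DMSO baseline.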

Read-out in assay [6]: Bcl-2 (BID) gene, BID (gene 637)
Description: LTEA_HepaRG_BID: Life Technologies and Expression Analysis (LTEA) Assay for Bcl-2 (BID) gene using HepaRG (AID 2283476). The method, boiled down:
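HepaRG, 48 h exposure, 8-pt half-log series, top 100 uM, 0.5% DMSO vehicle, duplicates. Readout: BID mRNA by TaqMan qRT-PCR; housekeeping-normalized; bidirectional curve fit vs DMSO baseline.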

Read-out in assay [7]: Caspase-3 (Homo sapiens) (UniProt P42574)
The experiment in a line: LTEA_HepaRG_CASP3: Life Technologies and Expression Analysis (LTEA) Assay for cysteine-aspartic acid protease (CASP3) using HepaRG (AID 2283477). The procedure, abridged:
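Differentiated human HepaRG cells in serum-free induction medium were exposed 48 h to 8-point half-log concentrations from 100 uM (0.5% DMSO vehicle). CASP3 mRNA was measured by qRT-PCR, normalised to ACTB, GAPDH and POLR2A, with bidirectional fitting against DMSO.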

Read-out in assay [8]: Cytochrome P450 (CYP24A1), CYP24A1 (gene 1591)
The experiment in a line: LTEA_HepaRG_CYP24A1: Life Technologies and Expression Analysis (LTEA) Assay for Cytochrome P450 (CYP24A1) using HepaRG (AID 2283478). The method, boiled down:
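Differentiated HepaRG cells, pre-cultured 48 h, were exposed in duplicate for 48 h in serum-free induction medium to 8 half-log concentrations (top 100 uM, 0.5% DMSO). CYP24A1 mRNA was quantified by TaqMan qRT-PCR, normalized to ACTB/GAPDH/POLR2A, fitted bidirectionally versus DMSO.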

Read-out in assay [9]: Cytochrome P450 (CYP1A2), CYP1A2 (gene 1544)
The experiment in a line: LTEA_HepaRG_CYP1A2: Life Technologies and Expression Analysis (LTEA) Assay for Cytochrome P450 (CYP1A2) using HepaRG (AID 2283479). The procedure, abridged: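 Differentiated human HepaRG cells in serum-free induction medium were exposed in duplicate for 48 h to 8-point half-log concentrations up to 100 uM in 0.5% DMSO. CYP1A2 mRNA measured by qRT-PCR, normalized to ACTB, GAPDH, POLR2A; bidirectional fit vs DMSO.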

Read-out in assay [10]: cysteine-aspartic acid protease (CASP8), CASP8 (gene 841)
The experiment in a line: LTEA_HepaRG_CASP8: Life Technologies and Expression Analysis (LTEA) Assay for cysteine-aspartic acid protease (CASP8) using HepaRG (AID 2283480). The method, boiled down:
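CASP8 transcript measured by TaqMan qRT-PCR with ACTB/GAPDH/POLR2A normalization, after 48 h chemical exposure of HepaRG cells in serum-free induction medium. Eight concentrations, top 100 uM, half-log steps, 0.5% DMSO vehicle; fits in both directions versus DMSO.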

Read-out in assay [11]: Cytochrome P450 (CYP2B6), CYP2B6 (gene 1555)
Description: LTEA_HepaRG_CYP2B6: Life Technologies and Expression Analysis (LTEA) Assay for Cytochrome P450 (CYP2B6) using HepaRG (AID 2283481). The method, boiled down: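 Differentiated HepaRG cells, serum-free induction medium, exposed 48 h in duplicate to 8-point half-log concentrations from 100 uM in 0.5% DMSO. CYP2B6 mRNA by qRT-PCR, normalized to ACTB, GAPDH, POLR2A; bidirectional fit versus DMSO.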

Read-out in assay [12]: Cytochrome P450 2C19 (Homo sapiens) (UniProt P33261)
Description: LTEA_HepaRG_CYP2C19: Life Technologies and Expression Analysis (LTEA) Assay for CYP2C19 using HepaRG (AID 2283482). The method, boiled down: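 Differentiated human HepaRG cells were exposed for 48 h in serum-free induction medium to 8 concentrations (top 100 uM, half-log steps, 0.5% DMSO). CYP2C19 mRNA was measured by qRT-PCR, normalized to ACTB/GAPDH/POLR2A, and fitted bidirectionally against DMSO.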

Read-out in assay [13]: CYP2C8 (gene 1558)
The experiment in a line: LTEA_HepaRG_CYP2C8: Life Technologies and Expression Analysis (LTEA) Assay for CYP2C8 using HepaRG (AID 2283483). The procedure, abridged:
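CYP2C8 expression measured by TaqMan qRT-PCR and normalized to three housekeeping genes. HepaRG cultures were treated for 48 h with an eight-point half-log series topping at 100 uM, vehicle 0.5% DMSO, duplicates; fitted both directions against DMSO.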

Read-out in assay [14]: CYP2C9 (gene 1559)
The experiment in a line: LTEA_HepaRG_CYP2C9: Life Technologies and Expression Analysis (LTEA) Assay for CYP2C9 using HepaRG (AID 2283484). The method, boiled down:
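CYP2C9 transcript level, quantified by TaqMan qRT-PCR against three housekeeping genes, was fitted bidirectionally relative to 0.5% DMSO. HepaRG cultures were treated 48 h, in duplicate, at eight half-log concentrations topping at 100 uM.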

Read-out in assay [15]: CYP2E1 (gene 1571)
Description: LTEA_HepaRG_CYP2E1: Life Technologies and Expression Analysis (LTEA) Assay for CYP2E1 using HepaRG (AID 2283485). The procedure, abridged: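 CYP2E1 transcript was measured by TaqMan qRT-PCR in human HepaRG cultures after 48 h chemical exposure (top 100 uM, half-log steps, 0.5% DMSO vehicle). Housekeeping-gene normalization; gain or loss fitted relative to DMSO baseline.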

Read-out in assay [16]: DNA damage-inducible transcript 3 (DDIT3), DDIT3 (gene 1649)
The experiment in a line: LTEA_HepaRG_DDIT3: Life Technologies and Expression Analysis (LTEA) Assay for DNA damage-inducible transcript 3 (DDIT3) using HepaRG (AID 2283488). The method, boiled down: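 qRT-PCR readout (Fluidigm TaqMan), housekeeping-normalized to ACTB, GAPDH, POLR2A. HepaRG cells, 48 h exposure, 8-point half-log series from 100 uM in 0.5% DMSO, duplicates. Gain or loss of signal fitted against DMSO baseline.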

Read-out in assay [17]: Pro-epidermal growth factor (Homo sapiens) (UniProt P01133)
The experiment in a line: LTEA_HepaRG_EGF: Life Technologies and Expression Analysis (LTEA) Assay for Epidermal growth factor (EGF) using HepaRG (AID 2283489). The procedure, abridged: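 Differentiated human HepaRG cells, plated 48 h then switched to serum-free induction medium, were exposed for 48 h to test chemicals (8-point half-log series, top 100 uM, 0.5% DMSO). EGF mRNA was quantified by qRT-PCR, normalized to ACTB, GAPDH, POLR2A.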

Read-out in assay [18]: CYP4A11 (gene 1579)
The experiment in a line: LTEA_HepaRG_CYP4A11: Life Technologies and Expression Analysis (LTEA) Assay for CYP4A11 using HepaRG (AID 2283486). The method, boiled down:
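Differentiated HepaRG cells, serum-free induction medium, exposed 48 h in duplicate to 8-point half-log series from 100 uM in 0.5% DMSO. CYP4A11 mRNA measured by qRT-PCR, normalized to ACTB, GAPDH, POLR2A; bidirectional fit versus DMSO.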

Molecules are shown by their SMILES. The source made the active and inactive calls. Rule for the calls: active = hit-call score of the fitted dose curve at least 0.9, where 1 is the maximum; inactive = score below 0.9.

Caspase-3 (Homo sapiens), sequence (P42574 whole entry, looked up): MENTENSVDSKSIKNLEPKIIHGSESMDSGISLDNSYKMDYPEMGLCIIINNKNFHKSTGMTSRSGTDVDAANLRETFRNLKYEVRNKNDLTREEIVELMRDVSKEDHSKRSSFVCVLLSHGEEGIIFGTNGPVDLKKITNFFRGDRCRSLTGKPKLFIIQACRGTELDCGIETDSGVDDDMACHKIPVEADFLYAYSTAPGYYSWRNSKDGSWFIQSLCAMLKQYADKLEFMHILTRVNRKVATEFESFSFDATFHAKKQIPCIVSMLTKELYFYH
Cytochrome P450 2C19 (Homo sapiens), sequence (P33261 whole entry, looked up): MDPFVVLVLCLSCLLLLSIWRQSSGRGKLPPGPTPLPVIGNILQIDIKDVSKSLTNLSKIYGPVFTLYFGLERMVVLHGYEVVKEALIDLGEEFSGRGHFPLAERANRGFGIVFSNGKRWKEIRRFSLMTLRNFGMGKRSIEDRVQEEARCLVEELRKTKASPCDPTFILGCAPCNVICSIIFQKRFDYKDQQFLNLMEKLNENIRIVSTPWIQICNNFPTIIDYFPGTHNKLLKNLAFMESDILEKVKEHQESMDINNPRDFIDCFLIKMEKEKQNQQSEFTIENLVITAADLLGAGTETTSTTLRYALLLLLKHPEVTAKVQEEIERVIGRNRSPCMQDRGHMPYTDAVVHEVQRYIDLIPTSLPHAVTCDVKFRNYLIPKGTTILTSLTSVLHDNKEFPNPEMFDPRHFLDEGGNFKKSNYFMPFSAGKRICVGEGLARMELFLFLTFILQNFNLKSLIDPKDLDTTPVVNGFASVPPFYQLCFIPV
Apoptosis regulator Bcl-2 (Homo sapiens), sequence (P10415 whole entry, looked up): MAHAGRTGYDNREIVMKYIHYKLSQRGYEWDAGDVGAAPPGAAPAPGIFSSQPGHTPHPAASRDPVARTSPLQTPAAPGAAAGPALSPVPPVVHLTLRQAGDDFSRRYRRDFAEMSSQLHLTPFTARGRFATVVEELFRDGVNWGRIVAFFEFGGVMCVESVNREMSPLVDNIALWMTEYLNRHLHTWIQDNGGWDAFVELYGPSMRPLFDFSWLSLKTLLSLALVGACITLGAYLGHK

As to `O=C1c2c(O)cccc2Cc2cccc(O)c21`, the compound was called inactive in [1], in assay [2], in [3], in assay [4], in assay [5] and in [6]. Further, the outcome in [7], in assay [8], in [10], in assay [11], in assay [12] and in assay [13] was inactive. The compound was called inactive in [14], in assay [15], in [16] and in assay [17]. Besides, the AC50 in assay [9] was 18.2 µM (active).
Take `C=CCCCCCCCCCCCC`: the call in [1], in assay [2], in assay [3], in assay [4], in assay [5] and in [6] was inactive. For the same compound, the call in [7], in [8], in assay [10], in assay [11], in assay [12] and in assay [13] was inactive. The outcome in [14], in assay [15], in assay [16] and in [17] was inactive. Further, the AC50 in assay [9] was 50 µM (active).
`CN(C)CCCN1c2ccccc2Sc2ccc(Cl)cc21`: the outcome in [1], in assay [5], in assay [6], in assay [7], in assay [8] and in assay [13] was inactive. In addition, the compound was called inactive in assay [14] and in assay [17]. In addition, the AC50 in [2] was 90.5 µM (active); in assay [3] it was 26.6 µM (active); in assay [4], 72.8 µM (active); in [9] it was 19.4 µM (active); in [10], 94.5 µM (active); in assay [11], 2.21 µM (active). Besides, the AC50 was 13.3 µM (active) in assay [15], 84.7 µM (active) in assay [18] and 61.3 µM (active) in assay [16].
For the compound `CC(COCC(C)OC(=O)c1ccccc1)OC(=O)c1ccccc1` (centres undefined), the result in assay [1], in [2], in assay [3], in assay [4], in assay [5] and in assay [6] was inactive. Also, the outcome in assay [7], in assay [8], in assay [9], in assay [10], in assay [11] and in assay [12] was inactive. Besides, the outcome in [13], in assay [14], in [15], in assay [18], in assay [16] and in assay [17] was inactive.
